{
  "source": "the antibiotic and cytotoxicity screens of Wong et al. (2023)",
  "note": "About 1,500 (3.8%) of roughly 39,000 compounds were called active. This is one part of a sample in which actives are shown more often than they occur.",
  "data": [
    {"tested_on": "HSkMC (human skeletal muscle cells)", "test": "cytotoxicity call (relative viability < 0.9)", "conditions": "10 µM", "values": [
      {"smiles": "C[C@@H]1CN([C@H](C)CO)C(=O)Cc2cc(NC(=O)CCN3CCOCC3)ccc2O[C@@H]1CN(C)C(=O)Nc1ccccc1", "cytotoxicity call": "inactive"},
      {"smiles": "Cc1ccc(S(=O)(=O)N(C)C[C@@H]2OCCCC[C@H](C)Oc3ccc(NC(=O)Nc4ccc(F)cc4)cc3C(=O)N([C@@H](C)CO)C[C@@H]2C)cc1", "cytotoxicity call": "inactive"},
      {"smiles": "COC(=O)Cn1c(=N)n(C)c2ccccc21", "cytotoxicity call": "inactive"},
      {"smiles": "Cc1ccc(S(=O)(=O)Nc2ccc3c(c2)C(=O)N([C@@H](C)CO)C[C@H](C)[C@@H](CN(C)S(=O)(=O)c2ccc(F)cc2)OCCCC[C@@H](C)O3)cc1", "cytotoxicity call": "inactive"},
      {"smiles": "C[C@H](CO)N1C[C@H](C)[C@@H](CN(C)C(=O)Nc2cccc3ccccc23)OCCCC[C@H](C)Oc2ccc(NS(=O)(=O)c3cn(C)cn3)cc2C1=O", "cytotoxicity call": "inactive"},
      {"smiles": "COc1cccc(S(=O)(=O)Nc2ccc3c(c2)OC[C@@H](C)N(C(=O)Cc2cccnc2)C[C@H](C)[C@@H](OC)CN(C)C3=O)c1", "cytotoxicity call": "inactive"},
      {"smiles": "C[C@H]1CN([C@@H](C)CO)C(=O)Cc2cc(NC(=O)Nc3ccc(F)cc3)ccc2O[C@H]1CN(C)Cc1ccc(Cl)c(Cl)c1", "cytotoxicity call": "active"},
      {"smiles": "C[C@H]1CN([C@@H](C)CO)C(=O)Cc2cc(NC(=O)Nc3ccc(C(F)(F)F)cc3)ccc2O[C@@H]1CN(C)Cc1ccc2c(c1)OCO2", "cytotoxicity call": "inactive"},
      {"smiles": "O=C(NCCN1CCOCC1)[C@@H]1c2ccccc2C(=O)N(Cc2cc(C(F)(F)F)cc(C(F)(F)F)c2)[C@H]1c1ccc(CO)cc1", "cytotoxicity call": "inactive"},
      {"smiles": "C[C@H]1CN([C@@H](C)CO)C(=O)Cc2cc(NC(=O)Nc3ccc4c(c3)OCO4)ccc2O[C@H]1CN(C)Cc1ccc(Cl)c(Cl)c1", "cytotoxicity call": "active"},
      {"smiles": "Cc1ccc(S(=O)(=O)N(C)C[C@H]2Oc3cc(C#Cc4ccncc4)ccc3S(=O)(=O)N([C@H](C)CO)C[C@@H]2C)cc1", "cytotoxicity call": "inactive"},
      {"smiles": "Cc1noc(C)c1NC(=O)Nc1ccc2c(c1)C(=O)N([C@@H](C)CO)C[C@@H](C)[C@H](CN(C)C(=O)NC1CCCCC1)OCCCC[C@H](C)O2", "cytotoxicity call": "inactive"},
      {"smiles": "C[C@@H]1CN([C@H](C)CO)C(=O)c2cc(NC(=O)Nc3ccc(F)cc3)ccc2O[C@@H](C)CCCCO[C@H]1CN(C)Cc1ccccc1", "cytotoxicity call": "active"},
      {"smiles": "O=C(CCCCCNC(=O)OCCCCO[C@H]1C[C@@H](c2ccc(C(F)(F)F)cc2)C=C(C(=O)N2CCN(Cc3ccccc3)CC2)O1)NO", "cytotoxicity call": "inactive"},
      {"smiles": "C[C@@H]1CN([C@H](C)CO)C(=O)Cc2cc(NC(=O)Nc3ccc(C(F)(F)F)cc3)ccc2O[C@H]1CN(C)Cc1ccc(Cl)c(Cl)c1", "cytotoxicity call": "active"},
      {"smiles": "C[C@@H]1CCCCO[C@H](CN(C)Cc2ccc(C(=O)O)cc2)[C@@H](C)CN([C@H](C)CO)C(=O)c2cc(NC(=O)Nc3ccc4c(c3)OCO4)ccc2O1", "cytotoxicity call": "inactive"},
      {"smiles": "C[C@H]1CN([C@@H](C)CO)C(=O)Cc2cc(NS(C)(=O)=O)ccc2O[C@@H]1CN(C)Cc1ccc(C(F)(F)F)cc1", "cytotoxicity call": "inactive"},
      {"smiles": "C[C@@H]1CN([C@@H](C)CO)C(=O)Cc2cc(NC(=O)Cc3ccccc3)ccc2O[C@H]1CN(C)Cc1ccc(Cl)c(Cl)c1", "cytotoxicity call": "inactive"},
      {"smiles": "C[C@@H]1CCCCO[C@H](CN(C)C(=O)Nc2cccc3ccccc23)[C@@H](C)CN([C@@H](C)CO)C(=O)c2cc(NC(=O)Nc3ccc(C(F)(F)F)cc3)ccc2O1", "cytotoxicity call": "inactive"},
      {"smiles": "C[C@@H]1CN([C@@H](C)CO)C(=O)c2cc(NC(=O)NC3CCCCC3)ccc2O[C@@H](C)CCCCO[C@H]1CN(C)C(=O)CCC(F)(F)F", "cytotoxicity call": "inactive"},
      {"smiles": "C[C@@H]1CCCCO[C@H](CN(C)Cc2ccc(Cl)c(Cl)c2)[C@@H](C)CN([C@@H](C)CO)C(=O)c2cc(NC(=O)NC3CCCCC3)ccc2O1", "cytotoxicity call": "active"},
      {"smiles": "COc1ccc(NC(=O)N(C)C[C@@H]2Oc3ccc(NS(=O)(=O)c4c(C)noc4C)cc3CC(=O)N([C@H](C)CO)C[C@H]2C)cc1", "cytotoxicity call": "inactive"},
      {"smiles": "C[C@@H]1CCCCO[C@@H](CN(C)C(=O)C2CCCCC2)[C@H](C)CN([C@@H](C)CO)C(=O)c2cc(NS(=O)(=O)c3ccc(Cl)cc3)ccc2O1", "cytotoxicity call": "inactive"},
      {"smiles": "C[C@@H]1CN([C@H](C)CO)C(=O)CCCn2nncc2CO[C@@H]1CN(C)S(=O)(=O)c1ccc(-n2cccn2)cc1", "cytotoxicity call": "inactive"},
      {"smiles": "C[C@@H]1CCCCO[C@@H](CN(C)Cc2ccncc2)[C@H](C)CN([C@@H](C)CO)C(=O)c2cc(NS(C)(=O)=O)ccc2O1", "cytotoxicity call": "inactive"},
      {"smiles": "COc1ccc(S(=O)(=O)Nc2ccc3c(c2)C(=O)N([C@@H](C)CO)C[C@H](C)[C@H](CN(C)Cc2ccc(C(F)(F)F)cc2)OCCCC[C@H](C)O3)cc1", "cytotoxicity call": "active"},
      {"smiles": "CC(C)C[C@H](NC(=O)CNC(=O)c1cc(Cl)ccc1Cl)B1OC(=O)C[C@](CC(=O)O)(C(=O)O)O1", "cytotoxicity call": "active"},
      {"smiles": "Cc1noc(C)c1NC(=O)N(C)C[C@H]1Oc2c(NC(=O)Nc3ccc(C(F)(F)F)cc3)cccc2C(=O)N([C@H](C)CO)C[C@@H]1C", "cytotoxicity call": "inactive"},
      {"smiles": "C[C@@H]1COCC(=O)N1", "cytotoxicity call": "inactive"},
      {"smiles": "COc1ccc2c(c1)/C(=N\\O)C(=O)N2", "cytotoxicity call": "inactive"},
      {"smiles": "C[C@]12C[C@]3(O)O[C@@H](O1)[C@]1(COC(=O)c4ccccc4)[C@H]3C[C@@]12O[C@@H]1O[C@H](CO)[C@@H](O)[C@H](O)[C@H]1O", "cytotoxicity call": "inactive"},
      {"smiles": "COc1cccc(C#Cc2ccc3c(c2)O[C@@H](CN(C)S(=O)(=O)c2ccccc2F)[C@H](C)CN([C@@H](C)CO)S3(=O)=O)c1", "cytotoxicity call": "inactive"},
      {"smiles": "C[C@@H]1CN([C@@H](C)CO)C(=O)Cc2cc(NC(=O)Nc3ccc(C(F)(F)F)cc3)ccc2O[C@@H]1CN(C)Cc1ccncc1", "cytotoxicity call": "inactive"},
      {"smiles": "C[C@@H]1CN([C@@H](C)CO)C(=O)c2cc(NS(=O)(=O)c3cccs3)ccc2O[C@@H](C)CCCCO[C@@H]1CN(C)Cc1ccc2c(c1)OCO2", "cytotoxicity call": "inactive"},
      {"smiles": "C[C@@H]1CN([C@@H](C)CO)C(=O)c2cccc(NC(=O)C3CC3)c2O[C@@H]1CN(C)S(=O)(=O)c1ccc(F)cc1", "cytotoxicity call": "inactive"},
      {"smiles": "C[C@@H]1CN([C@@H](C)CO)C(=O)c2cc(NS(=O)(=O)c3ccc(F)cc3)ccc2O[C@@H](C)CCCCO[C@@H]1CN(C)C(=O)Nc1cccc2ccccc12", "cytotoxicity call": "inactive"},
      {"smiles": "C[C@H](CO)N1C[C@H](C)[C@@H](CN(C)Cc2ccc(Oc3ccccc3)cc2)Oc2c(NC(=O)C3CCCCC3)cccc2C1=O", "cytotoxicity call": "active"},
      {"smiles": "C[C@H]1CN([C@@H](C)CO)C(=O)c2cc(NS(=O)(=O)c3cn(C)cn3)ccc2O[C@H]1CN(C)S(C)(=O)=O", "cytotoxicity call": "inactive"},
      {"smiles": "CCC(=O)OCC(=O)C1(OC(=O)CC)C(C)CC2C3CCC4=CC(=O)C=CC4(C)C3(Cl)C(O)CC21C", "note": "(stereo not given)", "cytotoxicity call": "inactive"},
      {"smiles": "C[C@H]1CCCCO[C@H](CN(C)Cc2ccc(C(F)(F)F)cc2)[C@@H](C)CN([C@@H](C)CO)C(=O)c2cc(NS(=O)(=O)c3ccc(Cl)cc3)ccc2O1", "cytotoxicity call": "active"},
      {"smiles": "N[C@@H]1CC[C@@H](CCn2cc(-c3cccc(F)c3)nn2)O[C@H]1CO", "cytotoxicity call": "inactive"},
      {"smiles": "O=C(C[C@@H]1CC[C@@H]2[C@H](COC[C@@H](O)CN2C(=O)c2cnccn2)O1)N1CCN(c2ccccc2)CC1", "cytotoxicity call": "inactive"},
      {"smiles": "N#Cc1c(N)nc(SCc2csc(-c3ccc(Cl)cc3)n2)c(C#N)c1-c1ccc(OCCO)cc1", "cytotoxicity call": "active"},
      {"smiles": "S=C(NCCCc1cnc[nH]1)NCCCN(Cc1ccc(Cl)c(Cl)c1)c1ccc(Br)cn1", "cytotoxicity call": "active"},
      {"smiles": "C[C@H]1CN([C@@H](C)CO)C(=O)c2cc(NS(C)(=O)=O)ccc2O[C@@H]1CN(C)S(=O)(=O)c1ccc(Cl)cc1", "cytotoxicity call": "inactive"},
      {"smiles": "C[C@@H]1CN([C@@H](C)CO)C(=O)c2cccc(NS(=O)(=O)c3cn(C)cn3)c2O[C@H]1CN(C)C(=O)Nc1ccc2c(c1)OCO2", "cytotoxicity call": "inactive"},
      {"smiles": "C[C@@H]1CN([C@H](C)CO)C(=O)c2cc(NC(=O)Cc3cn(C)c4ccccc34)ccc2O[C@@H]1CN(C)Cc1ccc(Oc2ccccc2)cc1", "cytotoxicity call": "inactive"},
      {"smiles": "C[C@@H]1CN([C@H](C)CO)C(=O)c2cc(NC(=O)Nc3ccccc3)ccc2O[C@@H](C)CCCCO[C@H]1CN(C)C(=O)C1CCCCC1", "cytotoxicity call": "inactive"}
    ]}
  ]
}
